Compound activity (PubChem BioAssay)
LEDGF integ inh: blocks HIV-1 LEDGF/p75-dependent DNA integration; 370,000 tested, 0.64% active; AID 743269; TR-FRET IN-LEDGF/p75 DNA integration, Eu/Cy5; inhibition, % at 3.7 µM;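 active means inhibition above the screen-wide mean plus 3 SD, cut at about 13% in these data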;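 further: signal is the Cy5 over europium emission ratio at 671 and 618 nm; 0% = plate median of compound wells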
PG9 binder: PG9 antibody binding by small molecule; TR-FRET gp120-PG9 antibody binding; inhibition, % at 6.7 µM; 360,000 tested, 0.43% active; in the data active means inhibition above about 8.5%
DNMT1 inh: blocks human DNA methyltransferase DNMT1; P26358; inhibition (reported as % activation of signal), % at 10 µM; DNMT1 molecular beacon, Hinp1I cleavage, fluorescence; 360,000 tested, 0.83% active; in the data active means inhibition above about 50%
Target sequence (P26358 504-1616 limits assumed): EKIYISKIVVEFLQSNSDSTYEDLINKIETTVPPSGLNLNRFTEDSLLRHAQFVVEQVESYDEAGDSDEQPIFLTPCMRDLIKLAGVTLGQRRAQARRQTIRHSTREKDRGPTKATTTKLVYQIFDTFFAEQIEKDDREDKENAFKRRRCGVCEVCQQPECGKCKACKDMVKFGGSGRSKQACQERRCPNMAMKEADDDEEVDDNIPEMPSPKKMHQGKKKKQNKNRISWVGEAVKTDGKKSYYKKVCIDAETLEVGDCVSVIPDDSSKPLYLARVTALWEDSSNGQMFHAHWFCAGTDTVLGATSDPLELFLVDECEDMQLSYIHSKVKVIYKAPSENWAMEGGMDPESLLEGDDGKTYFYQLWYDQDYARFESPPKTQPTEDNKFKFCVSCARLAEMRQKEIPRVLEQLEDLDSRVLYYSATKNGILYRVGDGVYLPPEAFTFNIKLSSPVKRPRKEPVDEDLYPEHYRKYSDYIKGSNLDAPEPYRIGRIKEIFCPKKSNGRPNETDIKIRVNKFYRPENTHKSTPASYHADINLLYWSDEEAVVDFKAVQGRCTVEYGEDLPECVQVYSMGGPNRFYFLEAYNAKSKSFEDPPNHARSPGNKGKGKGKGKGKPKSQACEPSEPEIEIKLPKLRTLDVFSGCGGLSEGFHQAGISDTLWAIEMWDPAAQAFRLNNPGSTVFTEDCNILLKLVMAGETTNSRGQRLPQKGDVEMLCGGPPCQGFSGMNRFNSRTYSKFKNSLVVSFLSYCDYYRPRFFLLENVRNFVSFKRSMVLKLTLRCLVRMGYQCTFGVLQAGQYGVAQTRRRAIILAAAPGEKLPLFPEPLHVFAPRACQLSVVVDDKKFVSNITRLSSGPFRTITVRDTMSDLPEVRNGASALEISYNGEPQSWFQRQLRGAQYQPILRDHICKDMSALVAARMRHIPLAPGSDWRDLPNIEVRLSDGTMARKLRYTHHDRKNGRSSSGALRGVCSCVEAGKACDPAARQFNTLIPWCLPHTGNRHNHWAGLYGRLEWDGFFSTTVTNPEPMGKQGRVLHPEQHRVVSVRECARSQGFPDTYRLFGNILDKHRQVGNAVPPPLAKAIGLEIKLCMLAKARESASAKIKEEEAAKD
UHRF1 binding: UHRF1 methyl-DNA binding inhibition. Q96T88. 370,000 tested, 0.75% active. UHRF1 binding to methylated oligo, TR-FRET. inhibition, % at 4.4 µM; in the data active means inhibition above about 21%;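 further: UHRF1 SRA domain binding a hemimethylated CpG hairpin DNA probe; 0% = median of test compound wells and 100% = reference inhibitor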
MBD2 inh: inhibitors of human MBD2 binding to methylated oligonucleotide; TR-FRET; inhibition, % at 4.4 µM; 370,000 tested, 0.31% active; in the data active means inhibition above about 13%
rCAG binder: r(CAG) repeat RNA binding; inhibition, % at 3 µM; 370,000 tested, 1.3% active; TO-PRO-1 dye displacement fluorescence;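 active means inhibition above the plate cutoff, the mean of all test compounds on that plate plus 3 SD, cut at about 35% in these data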;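 further: 0% = DMSO alone and 100% = 100 µM mitoxantrone as full dye displacement; higher means more dye released from RNA so lower well fluorescence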
DNMT1 inh conf: DNMT1 inhibition confirmation, single concentration; shares compounds with DNMT1 inh; 2,300 tested, 8% active; inhibition, % at 10 µM; AID 602385; DNMT1 molecular beacon HinP1I cleavage, fluorescence;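 active means average inhibition of at least 30% in the single-concentration confirmation test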
DNMT1 interf: beacon fluorescence artifact counter-screen; shares compounds with DNMT1 inh; DNMT1 molecular beacon spectral interference counterscreen, fluorescence 485/520; activation (fluorescence interference), % at 10 µM; 2,300 tested, 1% active;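 active means activation of at least 30% at 10 µM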;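 further: DNMT1 catalytic domain with a HinP1I cleavage step and a FAM/dabcyl DNA beacon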
Numbers without * were called inactive. The list is not random: actives were taken first. Their share in the collection is about 3.5%.

Screening Cc1ccc(C)c(OCC(=O)N/N=C/c2c(C)nn(-c3ccccc3)c2Cl)c1C returned LEDGF integ inh 0, PG9 binder 0, DNMT1 inh 53*, UHRF1 binding 0, MBD2 inh -7, rCAG binder -1, DNMT1 inh conf 0 and DNMT1 interf 0.
Nc1nc(N)c(N=O)c(Nc2cccc(Cl)c2)n1 was read as LEDGF integ inh -3, PG9 binder -8, UHRF1 binding -10, MBD2 inh -5 and rCAG binder 1.
`COc1cc(/C=C(\C#N)C(=O)NCC2CCCO2)cc(OC)c1OC` (stereo not given) gave LEDGF integ inh -1, PG9 binder -1, DNMT1 inh 57*, UHRF1 binding 3, MBD2 inh -1, rCAG binder -6, DNMT1 inh conf 3 and DNMT1 interf 4.
For N#Cc1nc(-c2ccc(OCc3ccc(Cl)cc3)cc2)oc1N1CCC(C(N)=O)CC1 the results were LEDGF integ inh -4, PG9 binder 0, DNMT1 inh 67*, UHRF1 binding 0, MBD2 inh 1, rCAG binder 1, DNMT1 inh conf -1 and DNMT1 interf 2.
Screening O=C(C1CCN(c2cncnc2)CC1)N1CCCC1 returned LEDGF integ inh -2, UHRF1 binding -1, MBD2 inh 2 and rCAG binder 2.
Screening COC[C@H]1CCCN1c1ccc2c(c1)O[C@H]1CCN(C1)S2(=O)=O returned LEDGF integ inh 4, UHRF1 binding 0, MBD2 inh 0 and rCAG binder 1.
COc1cccc(NC(=S)NCCC(c2ccccc2)c2ccccc2)c1 was read as LEDGF integ inh -2, PG9 binder -2, DNMT1 inh 56*, UHRF1 binding -3, MBD2 inh -6, rCAG binder -3, DNMT1 inh conf 9 and DNMT1 interf 9.
Screening O=[N+]([O-])c1ccc(-c2cn(-c3ccc(Cl)cc3)cn2)cc1 returned LEDGF integ inh -1, PG9 binder 1, DNMT1 inh 54*, UHRF1 binding 1, MBD2 inh 0, rCAG binder 4, DNMT1 inh conf 5 and DNMT1 interf 0.
Cc1ccccc1CN(C)C1CCN(C)CC1 was read as LEDGF integ inh 1, PG9 binder 0, DNMT1 inh 18, UHRF1 binding 0, MBD2 inh -2 and rCAG binder -1.
For CC(=O)OCCn1c2nc(=O)[nH]c(=O)c-2nc2cc(C)c(C)cc21 the results were LEDGF integ inh 6, PG9 binder 0, DNMT1 inh 192*, UHRF1 binding -15, MBD2 inh -15, rCAG binder inactive, DNMT1 inh conf 140* and DNMT1 interf 134*.
`CS(=O)(=O)N1CCCCC1c1cc(C(=O)Nc2ccccc2Cl)no1` (stereo not given) gave LEDGF integ inh 3, PG9 binder 1, DNMT1 inh -2, UHRF1 binding 3, MBD2 inh 2 and rCAG binder 0.
Screening O=C1COc2ccc(C(=O)COC(=O)/C=C/c3ccco3)cc2N1 returned DNMT1 inh 57*, DNMT1 inh conf 5 and DNMT1 interf 3.
Screening Cc1nn(CCCC(=O)NCc2ccc(Cl)cc2)c(C)c1[N+](=O)[O-] returned LEDGF integ inh 2, PG9 binder -2, DNMT1 inh 69*, UHRF1 binding 0, MBD2 inh 4, rCAG binder -3, DNMT1 inh conf 2 and DNMT1 interf 1.
CCN(C(=O)COC(=O)CCOc1ccc(C(C)(C)C)cc1)c1c(N)n(Cc2ccccc2)c(=O)[nH]c1=O was read as LEDGF integ inh 1, PG9 binder 3, DNMT1 inh 63*, UHRF1 binding 2, MBD2 inh 7, rCAG binder 1, DNMT1 inh conf -1 and DNMT1 interf 4.
Screening O=C(CSc1nc2ncccc2[nH]1)NCc1ccco1 returned LEDGF integ inh 10, PG9 binder -2, DNMT1 inh 3, UHRF1 binding 18, MBD2 inh 2 and rCAG binder 6.
For CC1(C(=O)Nc2ccc3c(c2)OCCO3)CSCC(=O)N1CC(F)(F)F (stereo not given) the results were LEDGF integ inh 4, PG9 binder -1, UHRF1 binding 0, MBD2 inh 2 and rCAG binder 3.
`CCc1nc(N=Nc2c(O)[nH]c3ccccc23)c2c3c(sc2n1)CCC3` gave LEDGF integ inh 4, PG9 binder -2, DNMT1 inh 64*, UHRF1 binding -5, MBD2 inh 2, rCAG binder 0, DNMT1 inh conf 2 and DNMT1 interf -4.
For C[C@H](CO)N1C[C@H](C)[C@H](CN(C)C(=O)Nc2cccc(Oc3ccccn3)c2)OCc2cnnn2CCCC1=O the results were LEDGF integ inh 2, PG9 binder 0, DNMT1 inh 1, UHRF1 binding 2, MBD2 inh 2 and rCAG binder -1.
O=C(COc1ccc(Br)cc1)Nc1ccc(N2CCOCC2)cc1N1CCOCC1 was read as LEDGF integ inh 1, PG9 binder 2, DNMT1 inh 55*, UHRF1 binding 2, MBD2 inh 5, rCAG binder 2, DNMT1 inh conf 5 and DNMT1 interf 5.
For C=C(CC[C@@H](O)C(C)(C)O)[C@H]1CC[C@]2(C)[C@@H]1CCC1[C@@]3(C)CC[C@H](O)C(C)(C)C3CC[C@]12C (stereo not given in full) the results were LEDGF integ inh 0, PG9 binder -2, DNMT1 inh 11, UHRF1 binding -2, MBD2 inh -3 and rCAG binder 0.
`COc1cc(OC)c(OC)cc1/C=C/c1ccnc2ccccc12` gave LEDGF integ inh 1, PG9 binder 0, DNMT1 inh 4, UHRF1 binding -2, MBD2 inh -1 and rCAG binder 0.
COc1ccc(C(N)c2csc(Nc3cc(Oc4ccccc4)ncn3)n2)cc1 (stereo not given) was read as LEDGF integ inh 3, PG9 binder -1, DNMT1 inh -4, UHRF1 binding 0, MBD2 inh 0 and rCAG binder 12.
For CCN(CC)C(=O)CSc1nc2c(sc(=S)n2-c2ccccc2)c(=O)[nH]1 the results were LEDGF integ inh 4, PG9 binder 0, DNMT1 inh 1, UHRF1 binding -1, MBD2 inh 1 and rCAG binder 12.
